# Results reported in PubChem BioAssay (NCATS).
# Results filed as inconclusive are left out. A call without a number means that no potency is given here. Values without a mark were called inactive. Active and inactive are the calls of the source. The call rests on the fitted dose curve; in most records, active means well fitted curve in the direction sought with a large enough effect; inconclusive means small, poorly fitted or top-dose-only effect, or another doubt; inactive means no such curve, though single readings can be large; an effect the other way counts as inactive or inconclusive.
# Tests used:
# [1] = qHTS for Inhibitors of Plasmodium falciparum (DD2) proliferation (AID 504314);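 further: parasite DNA measured by SYBR Green fluorescence after red cell lysis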
# Method in brief: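 Erythrocytes infected with P. falciparum (0.3% parasitemia, 2.5% hematocrit final) were incubated with compounds for 72 h at 37C, 5% CO2. Parasite DNA was detected by SYBR Green I fluorescence after saponin/Triton lysis, normalized to artemisinin (0.29 uM) and DMSO controls.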
# [2] = qHTS for Inhibitors of Plasmodium falciparum (GB4) proliferation (AID 504315); further: nearly all actives have a fitted effect of over 50% in size; further: potency means the concentration at half of the fitted maximal effect
# Method in brief: (§1)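 Erythrocytes infected with P. falciparum line (0.3% parasitemia, 2.5% hematocrit final) incubated with compounds 72 h at 37 °C, 5% CO2; SYBR Green lysis buffer added, fluorescence read next day. Normalized to 0.29 uM artemisinin and DMSO.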
# [3] = qHTS for Inhibitors of Plasmodium falciparum (CP250) proliferation (AID 504320); further: potency means the concentration at half of the fitted maximal effect
# Method in brief: as §1
# [4] = qHTS for Inhibitors of Plasmodium falciparum (7G8) proliferation (AID 504316); further: nearly all actives have a fitted effect of over 65% in size; further: potency means the concentration at half of the fitted maximal effect
# Method in brief: as §1
# [5] = qHTS for Inhibitors of Plasmodium falciparum (HB3) proliferation (AID 504318); further: nearly all actives have a fitted effect of over 60% in size; further: potency means the concentration at half of the fitted maximal effect
# Method in brief: as §1
Compound,Potency [1],Potency [2],Potency [3],Potency [4],Potency [5]
COc1ccc(O[C@H]2C=C[C@@H](c3ccccc3)O[C@H]2CON=C[C@@H](C)[C@H](OCc2ccccc2)C(C)C)cc1,inactive,inactive,inactive,,
C=CCCC1(C(=O)c2ccccc2)C(=O)C(CC=C(C)C)=C(OC)C(CC=C(C)C)(CCC=C(C)C)C1=O (stereo unspecified),,,,1510 nM (active),1690 nM (active)
CCN1C(=NCc2cc(OC)c(OC)c(OC)c2)NC(c2cccc(C(F)(F)F)c2)C(C(=O)OC)=C1C (stereo unspecified),,,inactive,1900 nM (active),
O=P1(O)Oc2c(-c3ccccc3)cc3ccccc3c2-c2c(c(-c3ccccc3)cc3ccccc23)O1,inactive,inactive,inactive,,
CC(=O)C1=C(C)N(Cc2ccccc2)C(=O)NC1c1ccc(Br)cc1 (stereo unspecified),,inactive,inactive,inactive,inactive
CC12C=C(C=Cc3ccc(Br)cc3)C(C)(C1)[C@H](c1ccc(Br)cc1)CC2=O (stereo partly specified),,,,1690 nM (active),1690 nM (active)
CCN1C(=NCc2cc(OC)c(OC)c(OC)c2)NC(c2cccc(F)c2)C(C(=O)OC)=C1C (stereo unspecified),,,inactive,849 nM (active),
C=CC[C@@H]1C=C[C@H](ON=C2c3cc(OC)ccc3O[C@H](c3cccc(OC)c3)[C@@H]2O)[C@H](CO)O1,,,inactive,,inactive
COc1ccc(O[C@H]2C=C[C@@H](c3ccccc3)O[C@H]2COC(=O)CCC(C)=NOCC[C@@H]2C=C[C@H](OC(C)=O)[C@@H](COC(C)=O)O2)cc1,,,inactive,,inactive
CCN1C(=NCc2ccc(OC)cc2)NC(c2cccc(C(F)(F)F)c2)C(C(=O)OC)=C1C (stereo unspecified),inactive,,inactive,inactive,inactive
C[C@@H]1CC2=CCCC2[C@]2(O1)C(=O)N(Cc1ccc(Br)cc1)c1cccc(Br)c12 (stereo partly specified),inactive,,inactive,inactive,
O=c1oc2ccccc2c2c1[C@H]1O[C@](c3ccsc3)(Cc3c1ccc1ccccc31)O2,inactive,,inactive,inactive,
CCN1C(=S)NC(c2cccc(F)c2)C(C(=O)OC)=C1C (stereo unspecified),inactive,,inactive,inactive,inactive
COC1=C[C@H](C(=O)NCCNC(C)=O)[C@@]2(C)Cc3ccccc3[C@@H]2CC1=O,inactive,,inactive,inactive,inactive
COC[C@@H](OC(C)=O)[C@H]1OCc2ccccc2[C@H]1C=Cc1ccccc1,inactive,,inactive,inactive,inactive
Cc1cc2c(c(=O)n1Cc1ccccc1)[C@H]1O[C@](CCCCN3C(=O)c4ccccc4C3=O)(Cc3c1ccc1ccccc31)O2,,1510 nM (active),1690 nM (active),1510 nM (active),1510 nM (active)
COC(=O)C1=C(C)N(Cc2ccccc2)C(=NCCc2ccc([N+](=O)[O-])cc2)NC1c1cccc(F)c1 (stereo unspecified),,,,2690 nM (active),inactive
COc1cccc([C@H]2NC(=O)C[C@@H]3C[C@@H](C)[C@@H](c4cccc(OC)c4)N3C(=O)C=CC[C@@H]2C)c1,,,inactive,,
COC(=O)N1C(C=CC=Cc2ccc(OC)cc2)=Cc2ccccc2C1CC(C)=O (stereo unspecified),,,inactive,1510 nM (active),
COCC=CC1=CC2=CC(=O)C(C)(OC(=O)c3cnc4ccccc4n3)C(=O)C2=CN1Cc1ccc(OC)cc1 (stereo unspecified),inactive,,inactive,inactive,inactive

Compound,Potency [1],Potency [2],Potency [3],Potency [4],Potency [5]
CCOC(=O)CN1C(=O)NC(c2ccc(Br)cc2)C(C(C)=O)=C1C (stereo unspecified),inactive,,inactive,,inactive
COc1ccc2c(c1)O[C@@H](c1ccc3c(c1)OCO3)[C@H](OC(=O)Nc1cc(OC)c(OC)c(OC)c1)C2=O,,,inactive,1690 nM (active),
COC1=C[C@H](C(=O)NC2CCN(Cc3ccccc3)CC2)[C@H](C)[C@@H](c2ccccc2)CC1=O,,,inactive,,
CC(=O)C1=C(C)N(Cc2ccccc2)C(=O)NC1c1ccco1 (stereo unspecified),,inactive,inactive,,inactive
CCN1C(=NCc2ccc3c(c2)OCO3)NC(c2ccccc2)C(C(=O)OC)=C1C (stereo unspecified),,,,,inactive
COc1ccc([C@]23Cc4ccccc4[C@H](O2)C2=C(CC(C)(C)CC2=O)O3)cc1,,,inactive,,
COC(=O)CCCC1=CC2=CC(=O)C(C)(OC(=O)c3cccs3)C(=O)C2=CN1c1ccc(OC)cc1 (stereo unspecified),,,inactive,,
COC(=O)C1=C(C)N(Cc2ccccc2)C(=NCCc2c[nH]c3ccccc23)NC1c1ccc(Br)cc1 (stereo unspecified),inactive,,inactive,inactive,inactive
CC1=CC[C@@H](COc2ccccc2)O[C@@]2(C1)C(=O)Nc1ccccc12,inactive,,inactive,,inactive
C[C@H]1CC[C@H]2C(=O)NC[C@H](O)CN2[C@H]1c1ccc(Br)cc1,inactive,,inactive,inactive,inactive
COc1cc([C@@H](NC(=O)C(F)(F)F)C2CCCCC=C2c2ccccc2)cc(OC)c1OC (stereo partly specified),,inactive,inactive,,
CCCCOC(OCCCC)C(O)CSc1ccc2ccccc2c1 (stereo unspecified),,inactive,inactive,inactive,inactive
COc1ccc2c(c1)[C@@H](NC(=O)C(F)(F)F)[C@@H]1CCCC[C@]21c1ccccc1,inactive,,inactive,inactive,
Cc1noc(C)c1S(=O)(=O)N1CCc2nc(-c3ccccc3)c3c(c2C1)CO[C@@H](C)C3,,,inactive,inactive,inactive
CC(C)OC(=O)[C@H](C)NC(=O)N1CCc2nc(COc3ccccc3)c3c(c2C1)CO[C@@H](C)C3,,,inactive,1350 nM (active),2620 nM (active)
COc1cccc([C@H]2Oc3ccc(OC)cc3C(=NOC[C@@H](C)[C@H](OCc3ccccc3)C(C)C)[C@H]2O)c1,,inactive,inactive,inactive,inactive
CCCCCCC(=O)Cc1cc(OC)c(OC)cc1C=C(C(C)=O)C(=O)OC,inactive,,inactive,inactive,inactive
COc1ccc(O[C@H]2C=C[C@@H](c3ccccc3)O[C@H]2CON=C2[C@H]3CCn4c(=O)n(-c5ccccc5)c(=O)n4[C@@H]3[C@H](O)[C@@H]3O[C@H]23)cc1,,inactive,inactive,inactive,inactive
Cc1cc2c(c(=O)o1)[C@H]1O[C@](CCCCN3C(=O)c4ccccc4C3=O)(Cc3cc(C#N)ccc31)O2,inactive,inactive,inactive,,
CCCC[C@]12Cc3cc(C#N)ccc3[C@H](O1)c1c(cc(-c3ccccc3)oc1=O)O2,,,inactive,,
